Reference: PubChem BioAssay (EPA / NIEHS)
The source made the active and inactive calls. How the source made its calls: active means hit-call score of the fitted dose curve at least 0.9, where 1 is the maximum; inactive means score below 0.9.

test: ATG_GATA_CIS: Attagene CIS-FACTORIAL HepG2 Assay for human GATA Binding Protein (AID 2282944); conditions: HepG2 GATA cis-element reporter, Attagene multiplex mRNA; actives raise or lower the signal
Procedure: ATG_CIS is a cell-based, multiplexed-readout assay that uses HepG2, a human liver cell line, with measurements taken at 24 hours after chemical dosing in a 24-well plate.ATG_GATA_CIS is one of 52 assay component(s) measured or calculated from the ATG_CIS assay. It is designed to make measurements of mRNA induction, a form of inducible reporter, as detected with fluorescence intensity signals by Reverse transcription polymerase chain reaction (RT-PCR) and Capillary electrophoresis technology.Data from the assay component ATG_GATA_CIS was analyzed into 1 assay endpoint. This assay endpoint, ATG_GATA_CIS, was analyzed with bidirectional fitting relative to DMSO as the negative control and baseline of activity. Using a type of inducible reporter, measures of mRNA for gain or loss-of-signal activity can be used to understand the reporter gene at the transcription factor-level as they relate to the gene GATA1. Furthermore, this assay endpoint can be referred to as a primary readout, because this assay has produced multiple assay endpoints where this one serves a reporter gene function. To generalize the intended target to other relatable targets, this assay endpoint is annotated to the dna binding intended target family, where the subfamily is GATA proteins.
Human liver HepG2 cells are transiently transfected with multiple reporter transcription units (MRTUs) in 6-well plates using FuGene 6 reagent (Roche; 3 ml FuGene/1 mg DNA). The MRTU constructs are regulated by a cis-regulating element (promoter). […] A major difference between the CIS and TRANS system is that in CIS activities of endogenous TFs are measured, whereas the TRANS assay evaluates changes in activities of exogenous, chimeric NR-Gal4 proteins. […] At the end of 24 hour incubation, total RNA was isolated using TriZol reagent (Invitrogen). The isolated RNA is then reverse-transcribed using oligo(dT) primer and Mo-MLV reverse transcriptase (Invitrogen) with DNAse I (Ambion) treatment for 30 min. The one-tenth of the produced cDNA was amplified by PCR using Taq DNA polymerase (Invitrogen) and two reporter sequence-specific primers. The PCR products were fluorescently labeled by primer extension with 6-arboxyfluorescein (6-FAM) 5'-labeled reporter sequence-specific primer (2 min at 95 C, 20 s at 68 C and 10 min at 72 C) and these products were digested with 5U of HpaI (New England Biolabs) for 2h at 37 C. The fragments were purified using Qiaquick PCR columns (Qiagen), analyzed on an ABI 3130xL genetic analyzer (Applied Biosystems) with peak positions identified by using a set of X-rhodamine (ROX)-labeled MapMarker1000 molecular weight standards (BioVentures). The raw capillary electrophoresis data was processed using Attagraph software (Attagene).

| SMILES | outcome |
| --- | --- |
| N#Cc1c[nH]cc1-c1cccc2c1OC(F)(F)O2 | inactive |
| COC(=O)N(C(=O)N1CO[C@@]2(C(=O)OC)Cc3cc(Cl)ccc3C2=N1)c1ccc(OC(F)(F)F)cc1 | inactive |
| CCCCC(O)(Cn1cncn1)c1ccc(Cl)cc1Cl (stereo not given) | inactive |
| COc1ccc(-c2ccccc2)cc1NNC(=O)OC(C)C | inactive |
| CCNP(=S)(OC)O/C(C)=C/C(=O)OC(C)C (stereo not given) | inactive |
| CC(C)Nc1nc(Cl)nc(NC(C)C)n1 | inactive |
| CNC(=O)N(C)c1nnc(C(C)(C)C)s1 | inactive |
| Nc1c(Cl)c(F)nc(OCC(=O)O)c1Cl | inactive |
| COCC(=O)N(c1c(C)cccc1C)C(C)C(=O)OC (stereo not given) | inactive |
| C=C(C)CN(CC)c1c([N+](=O)[O-])cc(C(F)(F)F)cc1[N+](=O)[O-] | inactive |
| Cn1c(-c2ccccc2)cc(-c2ccccc2)[n+]1C | inactive |
| OC(c1ccc(Cl)cc1)(c1ccc(Cl)cc1)C(Cl)(Cl)Cl | inactive |
| COc1cc(OC)nc(NC(=O)NS(=O)(=O)c2ncccc2OCC(F)(F)F)n1 | inactive |
| CCOC(=O)C(C)OC(=O)c1cc(Oc2ccc(C(F)(F)F)cc2Cl)ccc1[N+](=O)[O-] (stereo not given) | inactive |
| CCC(C)n1c(=O)[nH]c(C)c(Br)c1=O (stereo not given) | inactive |
| O=C(O)c1c(Cl)ccc2cc(Cl)cnc12 | inactive |
| COCc1cnc(C2=NC(C)(C(C)C)C(=O)N2)c(C(=O)O)c1 (stereo not given) | inactive |
| CC(C)C1(C)N=C(c2ncccc2C(=O)O)NC1=O (stereo not given) | inactive |
| COCC(C)N(C(=O)CCl)c1c(C)csc1C (stereo not given) | inactive |
| CC(C)NC(=O)N1CC(=O)N(c2cc(Cl)cc(Cl)c2)C1=O | inactive |

| SMILES | outcome |
| --- | --- |
| Clc1nc(Cl)nc(Nc2ccccc2Cl)n1 | inactive |
| CCOP(=S)(OCC)Oc1nc(Cl)n(C(C)C)n1 | inactive |
| Cc1c(COC(=O)[C@@H]2[C@H](/C=C(\Cl)C(F)(F)F)C2(C)C)cccc1-c1ccccc1 | inactive |
| CC(C)(C)C(=O)C(Oc1ccc(Cl)cc1)n1cncn1 (stereo not given) | inactive |
| CC1(C)CCC(=Cc2ccc(Cl)cc2)C1(O)Cn1cncn1 (stereo not given) | inactive |
| CNC(=O)Oc1cccc2ccccc12 | inactive |
| Nc1c(Cl)c(Cl)nc(C(=O)O)c1Cl | inactive |
| O=P(O)(O)CCCl | inactive |
| COC(=O)NS(=O)(=O)c1ccc(N)cc1 | inactive |
| CN/C(=N\[N+](=O)[O-])NCc1cnc(Cl)s1 | inactive |
| CC1(C)CON(Cc2ccccc2Cl)C1=O | inactive |
| CCOc1nc(F)cc2nc(S(=O)(=O)Nc3c(Cl)cccc3Cl)nn12 | inactive |
| CC(C)N1C(=O)c2ccccc2NS1(=O)=O | inactive |
| CCN(CC)C(=O)C(C)Oc1cccc2ccccc12 (stereo not given) | inactive |
| O=C(Nc1ccccc1-c1ccc(Cl)cc1)c1cccnc1Cl | inactive |
| CCCCC(C#N)(Cn1cncn1)c1ccc(Cl)cc1 (stereo not given) | inactive |
| CC(C)N1C(=O)N(c2ccccc2)CSC1=NC(C)(C)C | inactive |
| COP(=S)(OC)SCn1nnc2ccccc2c1=O | inactive |
| CCOc1cc(C(C)(C)C)ccc1C1COC(c2c(F)cccc2F)=N1 (stereo not given) | inactive |
| CN=C=S | inactive |
